Assay in all cases: Primary qHTS to identify gynecologic anti-cancer compounds using libraries of approved drugs and bioactive compounds (AID 1345084); also: nearly all actives have a fitted effect of over 55% in size
(In general: In qHTS, concentration-response curves come from the screen itself.)

For one experiment, the system named is CAOV3. The note with it: Gynecologic cancer cell panel viability, ATPlite luminescence, 48 h; series mostly up to 57.5 µM. The procedure, abridged:
(§1)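 Cell viability after 48 h drug treatment, ATPlite luminescence readout; five doses.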
Background: ATP-based viability assays read luminescence as a measure of living cells.

In another experiment the test system is CASKI. The note with it: Gynecologic cancer cell panel viability, ATPlite luminescence, 48 h; series mostly up to 57.5 µM. The essentials:
as §1

Another experiment deals with Es-2. To be noted: Gynecologic cancer cell panel viability, ATPlite luminescence, 48 h; series mostly up to 57.5 µM. The procedure, abridged:
as §1

Another experiment concerns HeLa. To be noted: Gynecologic cancer cell panel viability, ATPlite luminescence, 48 h; series mostly up to 57.5 µM. The essentials:
as §1

In the next experiment the test system is Hek293T. To be noted: Gynecologic cancer cell panel viability, ATPlite luminescence, 48 h, control line for the selectivity index; series mostly up to 57.5 µM. The essentials:
as §1

The test system of a further experiment is JEG-3. To be noted: Gynecologic cancer cell panel viability, ATPlite luminescence, 48 h; series mostly up to 57.5 µM. The essentials:
as §1

In the next experiment the test system is OV90. To be noted: Gynecologic cancer cell panel viability, ATPlite luminescence, 48 h; series mostly up to 57.5 µM. The procedure, abridged: as §1
The next experiment concerns PA-1. The note with it: Gynecologic cancer cell panel viability, ATPlite luminescence, 48 h; series mostly up to 57.5 µM. The essentials:
as §1

The subject of another experiment is SKOV3. To be noted: Gynecologic cancer cell panel viability, ATPlite luminescence, 48 h; series mostly up to 57.5 µM. The procedure, abridged: as §1
The next experiment relates to Tov-21-G. To be noted: Gynecologic cancer cell panel viability, ATPlite luminescence, 48 h; series mostly up to 57.5 µM. The procedure, abridged: as §1

Results on 17 compounds are retold here after PubChem BioAssay (NCATS).

Results filed as inconclusive are left out. The source made the active and inactive calls. Calls follow the shape of the dose curve; as a rule, active = well fitted cell-killing curve with a large enough effect; inconclusive = small, poorly fitted or top-dose-only effect, or effect the other way; inactive = flat fitted curve, though single readings scatter.
Potency is read from the fitted curve at half-maximal effect.

Regarding `Nc1ccc(Cl)cc1C(=O)c1ccccc1F`, the Potency entry in the experiment on CAOV3, in the experiment on CASKI, with Es-2, with HeLa, in the experiment on Hek293T and with JEG-3 was “inactive” in each case. Moreover, the Potency entry in the experiment with OV90, in the experiment on PA-1, in the experiment with SKOV3 and in the experiment with Tov-21-G was “inactive” each time.
In the case of `CC1Sc2c(C(=O)O)c(=O)c3cc(F)c(N4CCNCC4)cc3n21` (configuration not stated), the Potency result in the experiment on CAOV3, in the experiment with CASKI, in the experiment on Es-2, with HeLa, in the experiment with Hek293T and in the experiment with JEG-3 was “inactive” in each case. Moreover, the Potency entry in the experiment on OV90, in the experiment with PA-1 and with Tov-21-G was “inactive” in each case.
Consider `C[C@@H]1CN(C2CCC(C#N)(c3ccc(F)cc3)CC2)CC[C@]1(C(=O)O)c1ccccc1` (some centres not stated), for which the Potency result in the experiment on CAOV3, in the experiment with CASKI, with Es-2, in the experiment on HeLa, with Hek293T and with JEG-3 was “inactive” throughout. The Potency result in the experiment on OV90, with PA-1, in the experiment on SKOV3 and in the experiment on Tov-21-G was “inactive” in each case.
Consider `CCCC(C)C1(CC)C(=O)N=C(S)NC1=O` (configuration not stated), for which the Potency result in the experiment with CAOV3, in the experiment with CASKI, in the experiment with Es-2, in the experiment with HeLa, in the experiment with Hek293T and in the experiment on JEG-3 was “inactive” in each case. Besides, the Potency entry in the experiment on PA-1 and in the experiment with Tov-21-G was “inactive” in each case.
For `CCOC(=O)NC(O)C(Cl)(Cl)Cl` (configuration not stated), the Potency result in the experiment on CAOV3, in the experiment with CASKI, in the experiment with Es-2, with HeLa, in the experiment on Hek293T and in the experiment on JEG-3 was “inactive” throughout. Further, the Potency result in the experiment with OV90, in the experiment on PA-1, in the experiment with SKOV3 and in the experiment with Tov-21-G was “inactive” throughout.
With `CC(C)C(Br)C(=O)NC(N)=O` (configuration not stated), the Potency result in the experiment on CAOV3, with CASKI, in the experiment with Es-2, in the experiment on HeLa, in the experiment on Hek293T and in the experiment on JEG-3 was “inactive” in each case. Moreover, the Potency result in the experiment with OV90, with PA-1, in the experiment with SKOV3 and in the experiment on Tov-21-G was “inactive” each time.
Regarding `CNC(C)Cc1ccc2c(c1)OCO2` (configuration not stated), the Potency entry with CAOV3, in the experiment with CASKI, in the experiment on Es-2, in the experiment with HeLa, in the experiment on Hek293T and in the experiment with JEG-3 was “inactive” in each case. In addition, the Potency entry with OV90, in the experiment with PA-1, in the experiment on SKOV3 and in the experiment with Tov-21-G was “inactive” in each case.
Take `CN(C)CCc1c[nH]c2cccc(O)c12`: the Potency result with CAOV3, with CASKI, in the experiment on Es-2, in the experiment with HeLa, with Hek293T and in the experiment on JEG-3 was “inactive” each time. The Potency entry in the experiment with OV90, in the experiment with PA-1 and in the experiment on Tov-21-G was “inactive” in each case.
Turning to `C[C@H](CN1CCOCC1)C(C(=O)N1CCCC1)(c1ccccc1)c1ccccc1`, the Potency result in the experiment on CAOV3, with CASKI, with Es-2, in the experiment on HeLa, with Hek293T and with JEG-3 was “inactive” in each case. The Potency entry in the experiment with PA-1, in the experiment on SKOV3 and in the experiment with Tov-21-G was “inactive” throughout.
Take `C[C@H]1C(=O)O[C@@H]2CCN3CC=C(COC(=O)[C@](C)(O)[C@]1(C)O)[C@H]23`: the Potency entry with CAOV3, with CASKI, with Es-2, in the experiment with HeLa, in the experiment on Hek293T and with JEG-3 was “inactive” each time. Besides, the Potency result with OV90, in the experiment on PA-1 and in the experiment on Tov-21-G was “inactive” in each case.
Regarding `C#C[C@]1(O)C=C[C@H]2[C@@H]3CCC4=CC(=O)CC[C@@H]4[C@H]3CC[C@@]21CC`, the Potency entry with CAOV3, with CASKI, with Es-2, in the experiment on Hek293T, with JEG-3 and in the experiment on OV90 was “inactive” each time. Further, the Potency result in the experiment with PA-1, with SKOV3 and with Tov-21-G was “inactive” in each case. In the experiment on HeLa, the Potency was 12.6 µM (active).
On to `CC(CC(C#N)(c1ccccc1)c1ccccc1)N(C)C` (configuration not stated), for which the Potency result in the experiment with CAOV3, in the experiment on CASKI, in the experiment on Es-2, in the experiment on HeLa, in the experiment with Hek293T and with JEG-3 was “inactive” each time. Further, the Potency result in the experiment with PA-1 and in the experiment on Tov-21-G was “inactive” in each case.
As to `CC1COC2(c3ccccc3Cl)c3cc(Cl)ccc3NC(=O)CN12` (configuration not stated), the Potency entry with CAOV3, with CASKI, with Es-2, in the experiment with HeLa, with Hek293T and in the experiment on JEG-3 was “inactive” each time. The Potency result in the experiment on PA-1, with SKOV3 and with Tov-21-G was “inactive” each time.
Consider `CC1N=C(N)OC1c1ccccc1` (configuration not stated), for which the Potency result in the experiment with CAOV3, in the experiment with CASKI, with Es-2, in the experiment with HeLa, with Hek293T and with JEG-3 was “inactive” in each case. In addition, the Potency result with PA-1 and with Tov-21-G was “inactive” throughout.
On to `Cc1ncc2n1-c1ccc(Cl)cc1C(c1ccccc1F)=NC2`, for which the Potency result in the experiment on CAOV3, in the experiment on CASKI, with Es-2, with HeLa, in the experiment with Hek293T and in the experiment on JEG-3 was “inactive” throughout. Besides, the Potency entry in the experiment with PA-1, in the experiment on SKOV3 and with Tov-21-G was “inactive” each time.
With `CCOC(=O)c1ncn2c1CN(C)C(=O)c1c(I)cccc1-2`, the Potency result with CAOV3, with CASKI, in the experiment on Es-2, in the experiment on HeLa, in the experiment with Hek293T and in the experiment on JEG-3 was “inactive” throughout. Also, the Potency result in the experiment on OV90, in the experiment with PA-1 and in the experiment on Tov-21-G was “inactive” in each case.
For `CC(CC(C(N)=O)(c1ccccc1)c1ccccc1)N(C)C` (configuration not stated), the Potency entry with CAOV3, with CASKI, in the experiment with Es-2, in the experiment on HeLa, with Hek293T and in the experiment on JEG-3 was “inactive” throughout. Also, the Potency entry in the experiment on OV90, in the experiment with PA-1, in the experiment with SKOV3 and with Tov-21-G was “inactive” in each case.
